# Most compounds without a hit are left out; they make up all but 7.5% or so of the library.
# HCV inhibitor = blocks hepatitis C virus; AID 651820; Potency, µM (top dose mostly 41.8 µM), for the others: at the top dose activity change, negative = inhibition, actives largely listed as inhibitors; 340,000 tested, 3.4% active; Huh7.5.1 HCVcc-Cre infection, luciferase reporter, 44 h; note: potency is the fitted concentration of half-maximal effect
#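 Cells seeded at 1,000/well and cultured 4 h, then compounds added followed by HCVcc-Cre virus (~0.5 moi). After 44 h further culture, luciferase substrate was added, plates held 15 min at room temperature, and luminescence read for 15 sec.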
# HCMV inh = blocks human cytomegalovirus replication; AID 1259415; activity change, negative = inhibition, % at 57.5 µM; 410,000 tested, 4.5% active; HFF cells, HCMV-luciferase reporter, 72 h; active compounds read low; in the data active = activity change below about -60%; inconclusive = no clear call, values can overlap the other calls; inactive = above about -39%
#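 Steps: HFFs plated, 16 h 37C; compounds added; HCMV-luciferase added to MOI 1 PFU/cell; 72 h 37C; OneGlo reagent, 5 min room temperature; luminescence read, normalized to controls.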
# FMDV inh = foot and mouth disease virus antiviral activity | FMDV antiviral cell-based qHTS | Potency, µM (titrated, usually from 57.9 µM), inactives show at the top dose activity change, negative = inhibition, usual class: inhibitors | 410,000 tested, 1.2% active | AID 1159524; calls by dose curve; tested in HEK293T cells; note: read-out not given here; potency is the fitted concentration of half-maximal effect; nearly all actives have a fitted effect of over 45% in size
# Vaccinia mCherry = vaccinia inhibition (mCherry reporter); 310,000 tested, 0.63% active; Potency, µM (top dose mostly 36.5 µM), inactives show at the top dose activity change, negative = inhibition, hits mostly inhibitors; AID 720579; Vaccinia virus mCherry reporter infection, fluorescence; calls by dose curve; tested in A549 cells; note: potency is the fitted concentration of half-maximal effect; nearly all actives have a fitted effect of over 35% in size
# VACV Venus inh = inhibitors of vaccinia virus (Venus reporter); Vaccinia virus Venus reporter expression, fluorescence; Potency, µM (top dose mostly 36.5 µM), for the others: top-dose activity change, negative = inhibition, actives largely listed as inhibitors; 330,000 tested, 0.46% active; AID 720580; calls by dose curve; tested in A549 cells; note: potency is the fitted concentration of half-maximal effect; nearly all actives have a fitted effect of over 30% in size
# Giardia FBPA inh = Giardia lamblia aldolase inhibition | A8B2U2 | purified Giardia FBPA | Potency, µM (series often up to 59.6 µM), inactives show at the highest dose activity, negative = inhibition, actives largely listed as inhibitors | 290,000 tested, 0.71% active; note: potency is the fitted concentration of half-maximal effect; nearly all actives have a fitted effect of over 55% in size
# Target sequence (A8B2U2 whole entry, looked up): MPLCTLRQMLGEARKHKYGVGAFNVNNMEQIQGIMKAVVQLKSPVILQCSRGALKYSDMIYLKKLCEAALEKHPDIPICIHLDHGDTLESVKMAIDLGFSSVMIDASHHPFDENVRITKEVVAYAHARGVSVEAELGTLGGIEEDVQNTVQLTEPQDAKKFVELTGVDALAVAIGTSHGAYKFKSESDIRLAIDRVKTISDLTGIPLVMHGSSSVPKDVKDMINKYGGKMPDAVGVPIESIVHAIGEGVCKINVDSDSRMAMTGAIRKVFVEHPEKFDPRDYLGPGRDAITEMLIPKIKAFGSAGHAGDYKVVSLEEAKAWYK
#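 Giardia FBPA (40 nM reagent) was preincubated 10 min at RT with compound (up to 57.5 uM final), then substrate plus GAPDH/TPI/NAD/arsenate coupling system with diaphorase/resazurin was added; resorufin fluorescence (525/598 nm) was read after 20 min.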
# * hit, by the source's call; i = inactive; ? = inconclusive; nt = no result given; [ ] = dose if it differs, or a comment. Unless noted, calls come from the whole dose curve; as a rule, active = well fitted curve in the direction sought with a large enough effect; inconclusive = small, poorly fitted or top-dose-only effect, or another doubt; inactive = no such curve, though single readings can be large; an effect the other way counts as inactive or inconclusive. % is set by controls: 0 for no effect and ±100 for the full control effect.
SMILES,HCV inhibitor,HCMV inh,FMDV inh,Vaccinia mCherry,VACV Venus inh,Giardia FBPA inh
Cc1cccc(Oc2coc3cc(OCC(=O)NC4CCCCC4)ccc3c2=O)c1,nt,-12,?,-14%[7.34 µM],-2%[7.34 µM],nt
Cc1c(Cl)cccc1NC(=O)CCCN1C(=O)CCC1=O,9%,-2,8%,-15%,-17%,10%
O=C(Nc1cccc(S(=O)(=O)N2CCCCC2)c1)c1ccc(OCC2CCCO2)cc1 (stereo not given),?,-66*,?,i,-3%,-7%
CCOc1ccc(C(=O)Nc2cccc([N+](=O)[O-])c2)cc1Br,7.1µM*,-24,7%,-8%,?,-12%
CCNc1nc(C)c2cc(Br)c(=O)n(CC)c2n1,8.9µM*,40,-12%,nt,nt,3%
CC(=O)Nc1ccc(S(=O)(=O)N[C@H]2CC[C@@]34CCCN3C(=O)CCC[C@H]4[C@H]2Cc2ccccc2)cc1,nt,-8,nt,nt,nt,nt
CCOC(=O)c1ccc(N2CCN(c3ccccc3F)CC2)c(NC(=O)Nc2ccc(Cl)c(Cl)c2)c1,nt,-23,25µM*,?,?,nt
CN=c1scc(-c2ccccc2Br)n1/N=C/c1ccc[nH]1,nt,nt,nt,nt,nt,-26%
COc1ccc(CCn2c(N)c(C(=O)NCc3ccco3)c3nc4ccccc4nc32)cc1,?,-75*,-27%,-15%,-15%,-25%
CC(=O)c1ccc(N2CCN(S(=O)(=O)c3ccc4c(c3)CC(C)N4C(C)=O)CC2)cc1 (stereo not given),6.3µM*,-28,?,-2%,-23%,nt
Cc1cc(Cl)ccc1Nc1ncnc2onc(C)c12,nt,-9,-22%,-13%,-9%,nt
CCC(=O)N1CCc2cc(Br)cc(S(=O)(=O)CCC(=O)Nc3ccccc3C)c21,nt,-2,-17%,-12%,-12%,nt
O=c1[nH]c(=O)n(Cc2ccco2)c(O)c1C=NCc1ccc2c(c1)OCO2,0%,34,0%,nt,nt,9%
COc1ccc(C(=O)C(C)Oc2cccc(NC(=O)c3cccc([N+](=O)[O-])c3)c2)cc1 (stereo not given),11µM*,-34,0%,i,-6%,-4%
NC1=NC(=Nc2ccc(Br)cc2)c2ccccc21,?,-61*,4%,?,?,-19%
CCNc1ccc(/C=C/c2ccnc3ccccc23)cc1,nt,nt,nt,-14%,15%,nt
O=C(Nc1ccccc1)NC1CC2CCC(C1)N2 (stereo not given),3%,13,-14%,nt,nt,2%
CCCCCn1c(=O)[nH]c2cc(C(=O)N3CCN(c4cccc(C)c4)C(C)C3)ccc2c1=O (stereo not given),nt,-28,16µM*,-25%,-15%,nt
CCCCOc1ccc(C(C)NC(=O)CCS(=O)(=O)Cc2ccccc2F)cc1 (stereo not given),-2%,-66*,-14%,i,-26%,1%
Cc1ccc(S(=O)(=O)N2CCOC2CNC(=O)C(=O)NCCc2c[nH]c3ccccc23)cc1 (stereo not given),?,-80*,?,nt,nt,-3%
O=C(C[C@H]1C[C@H](C(=O)N2CCOCC2)[C@@]2(CCC3CCCC3)c3[nH]c4cc(-c5ccco5)ccc4c3CCN2C1=O)NCCN1CCOCC1,?,-11,?,?,?,nt
CCCN1CCN(CCCNC(=O)CN2C(=O)C(CC)Oc3ccccc32)CC1 (stereo not given),6%,-2,7%,i[7.34 µM],-12%[7.34 µM],-3%
CCOC(=O)[C@H]1[C@H]2COc3cc(OC)ccc3[C@@H]2N2C(=O)[C@@H](CO)NC(=O)[C@@]12C,8%,nt,nt,nt,nt,nt
CCn1nnc2cc(C(=O)Nc3cccc(C)c3C)ccc21,nt,-7,15%,-20%,-11%,nt
CC1C/C(=N\NC(N)=S)c2cc(Cl)ccc2S1 (stereo not given),-19%,-10,?,?,?,-22%
SMILES,HCV inhibitor,HCMV inh,FMDV inh,Vaccinia mCherry,VACV Venus inh,Giardia FBPA inh
O=S(=O)(c1ccccc1)N1CCC[C@@]2(CCN(c3ccccc3)C2)C1,nt,nt,-25%,nt,nt,-7%
CCOC(=O)C(C)Oc1cc(C)cc2oc(=O)c3c(c12)CCCC3 (stereo not given),10µM*,26,?,i,-8%,7%
Fc1cc(Br)ccc1Nc1c2c(nc3nc(-c4cccs4)nn13)CCCC2,nt,-60*,?,?,?,nt
O=C(Cn1cnc([N+](=O)[O-])c1)Nc1cc(Oc2ccc(Cl)cc2Cl)cc([N+](=O)[O-])c1,6.3µM*,-73*,-10%,nt,?,-2%
CC1CN2C(CCC(C)C2c2ccc(Br)cc2)C(=O)O1 (stereo not given),nt,nt,nt,nt,nt,0%[12.9 µM]
O=C1C2=C(Nc3ccccc3SC2c2ccccc2C(F)(F)F)c2ccccc21 (stereo not given),nt,-94*,-1%,?,-15%,nt
COc1ccccc1Nc1nc(-c2sc(NC(=O)c3ccco3)nc2C)cs1,?,1,6%,?,-27%,-4%
COc1cc(SC)ccc1C(=O)NCCCn1ccnc1,13%,-8,-4%,-1%,4%,-6%
CC1CCN(C(=O)C2CCN(S(=O)(=O)c3ccc(-n4cnnn4)cc3)CC2)CC1,0%,-23,-22%,48%,-2%,-6%
O=[N+]([O-])c1ccc(Cl)c2cccnc12,13%,10,-22%,?,-26%,-4%
CCCCCC1CCC(c2n[nH]c(=S)n2C)CC1 (stereo not given),-3%,-82*,7%,-1%,-11%,-1%
COc1ccc(-c2[nH]c(-c3cc(OC)c4c(c3)OCO4)nc2-c2ccccc2)cc1,?,-71*,-3%,?,?,-3%
O=C(c1ccccc1)c1ccc(OCC(O)CNCc2ccc(F)cc2)cc1 (stereo not given),-4%,13,2%,-15%,-22%,?
CC(=O)c1cccc(OCC(=O)Nc2cc(S(=O)(=O)N3CCOCC3)ccc2N2CCCC2)c1,-3%,-11,-16%,i,-4%,nt
O=C(CCNC(=O)C1CCN(S(=O)(=O)c2ccccc2)CC1)NCCc1cccc(F)c1,-12%,0,-21%,nt,nt,nt
c1sc2[n+](c1C13CC4CC(CC(C4)C1)C3)CCS2,1%,-64*,?,-10%,-30%,-2%
CC(=O)c1c(C)n(C2CCCCC2)c2ccc(O)cc12,10µM*,-66*,-24%,-4%,-7%,2%
CCOc1ccc(-c2cc(C)[n+](CCO)c(-c3ccc(OCC)cc3)c2)cc1,-24%,-77*,-27%,i,-8%,5%
Cc1cc(O)c(C(C)C)cc1N=Cc1ccccc1O,9%,-14,-13%,nt,nt,3.5µM*
O=C(c1cc2ccccc2o1)N1CCN(c2ncccn2)CC1,-3%,10,-3%,i,-14%,nt
O=C1NC(=O)N(c2ccccc2)C(=O)/C1=C/c1ccc(Sc2ccccc2)o1,11%,nt,?,nt,nt,6%
CC1(C)CC(=O)C(C2(O)C(=O)N(Cc3ccccc3)c3ccccc32)CO1 (stereo not given),0%,-16,-9%,nt,nt,0%
CC(NCc1ccc(Cl)c(Cl)c1)C(O)c1ccccc1 (stereo not given),20%,-71*,nt,i,-18%,-11%
COc1ccc(NC(=O)N2CCN3CCCCC3C2)cc1OC (stereo not given),nt,-31,-10%,i,-5%,nt
CN1CC=C(c2c[nH]c3ccccc23)CC1,6.3µM*,9,2%,i,-5%,-8%

# Assay outcomes (PubChem BioAssay)
